About 83,000 compounds went through this panel and 20% of them were active in at least one assay; those are over-represented in the sample as a whole.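 Activity criterion: percent growth below 10, measured after cells in 96-well plates were exposed to a single compound concentration for 48 hours.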 Values without a mark were called inactive. Activity calls are given as the source filed them.
Columns and labels:
Assay in all cases: NCI-60 one-dose screen, 48 h (100 = growth as untreated, 0 = no growth, -100 = all killed)
Conditions in all cases: 10 µM unless noted
HCT-15 colon = tested on: HCT-15 colon
HT29 colon = tested on: HT29 colon
SNB-75 CNS = tested on: SNB-75 CNS
SNB-19 CNS = tested on: SNB-19 CNS
U251 CNS = tested on: U251 CNS
PC-3 prostate = tested on: PC-3 prostate
SK-MEL-5 melanoma = tested on: SK-MEL-5 melanoma
UACC-62 melanoma = tested on: UACC-62 melanoma
SK-MEL-28 melanoma = tested on: SK-MEL-28 melanoma

| SMILES | growth (HCT-15 colon) | growth (HT29 colon) | growth (SNB-75 CNS) | growth (SNB-19 CNS) | growth (U251 CNS) | growth (PC-3 prostate) | growth (SK-MEL-5 melanoma) | growth (UACC-62 melanoma) | growth (SK-MEL-28 melanoma) |
| --- | --- | --- | --- | --- | --- | --- | --- | --- | --- |
| C=C1CC[C@@H]2[C@]3(C)COC(c4cn[nH]c4-c4ccc(OC)cc4)O[C@@H]3CC[C@@]2(C)[C@@H]1C/C=C1/C(=O)OCC1O (some centres not stated) | -35.3% (active) | -26.3% (active) | -16.5% (active) | 18.5% | -76% (active) | 39.3% | -94.3% (active) | -75.2% (active) | -52.2% (active) |
| O=C(COc1ccc(NC(=O)Nc2ccc(Cl)c(Cl)c2)cc1)N=Nc1c(O)[nH]c2ccc(Br)cc12 | 27% | -46.2% (active) | 7.51% (active) | -5.58% (active) | -84.7% (active) | -16.6% (active) | -89% (active) | -35.5% (active) | -77% (active) |
| CC(C)CCNC(=O)N/C(N)=N/c1nc2ccccc2s1 | 48.4% | 68.8% | 82.2% | 58.4% | 67.4% | 62.6% | 15.8% | 59.2% | 81.3% |
| C(=C\c1cc(/C=C/c2ccccc2)c2ccccc2n1)/c1ccccc1 | 29.2% | 86% | 115% | 97.7% | 62.3% | 78.2% | 81.7% | 93.4% | 114% |
| S=c1c2ccccc2nc2n1CCc1c-2[nH]c2ccccc12 | 68.9% | 78.8% | 0.815% (active) | 16.1% | 73.8% | 60.8% | 67% | 64.1% | 74.8% |
| COc1cc(-c2ccc(/C=N/NC(=O)c3[nH]c4ccc(Br)cc4c3-c3ccccc3)o2)cc(OC)c1OC | 69.2% | 96.4% | 74.4% | 52.4% | 40.6% | 68.8% | 92.2% | 77.2% | 86.8% |
| COc1ccc(NC(=O)[C@H](CO)NC(=O)OC(C)(C)C)cc1C(=O)Nc1cccc(C2CC(=O)c3c(cc(OC)c(OC)c3OC)O2)c1 (some centres not stated) | 33% | 49.4% | 51.4% | 69.2% | 61.9% | 49.8% | 27.9% | 49.1% | 71.4% |
| CCCCNC(=S)Nc1ccc(OCc2nc3ccccc3[nH]2)cc1 | 47.9% | 50.3% | 56% | 70% | 57.4% | 58.2% | 78% | 38.2% | 88.2% |
| CC1=C(C(=O)OCc2ccccc2)C(c2ccc(-n3cncn3)cc2)n2c(nc3ccccc32)N1 (configuration not stated) | 33.1% | 24.7% | 47.9% | 66.9% | 63.4% | 43.3% | 39.7% | 16.2% | 66.5% |
| Cc1cc2c(cc1Cl)C(=O)/C(=C/c1ccccc1)O2 | 13.3% | 38.6% | 52.5% | 34.6% | 8.18% (active) | 29.8% | -75.4% (active) | 29.3% | 49.9% |
| CC1[C@H]2[C@H](C[C@H]3[C@@H]4CC=C5c6sc(Nc7ccccc7F)nc6CC[C@]5(C)[C@H]4CC[C@@]32C)O[C@]12CC[C@@H](C)CO2 (some centres not stated) | -80% (active) | -79.3% (active) | -55.6% (active) | -37.5% (active) | -88.2% (active) | -47.2% (active) | -58.1% (active) | -70.8% (active) | -97.1% (active) |
| O=C(/C=C/c1ccc(O)c(O)c1)NC1CCOC1O (configuration not stated) | 94.6% | 113% | 91.6% | 98.8% | 95.4% | 95.4% | 103% | 104% | 107% |
| N#Cc1c(-c2cccc(O)c2O)cc(-c2ccc3ccccc3c2)[nH]c1=O | 52.8% | 98.2% | -6.63% (active) | 41.1% | 40.2% | 67.5% | 45.9% | 77.5% | 45.7% |
| COc1cc2c(c(OC)c1OC)C(=O)CC(c1cccc(NC(=O)c3cccc([N+](=O)[O-])c3)c1)O2 (configuration not stated) | 16.9% | 34.7% | 38.1% | 52.6% | 49.1% | 18.6% | -6.2% (active) | 13.4% | 41.7% |
| COc1cc(/C=C/C(=O)c2nnn(-c3ccc(Cl)cc3)c2C)cc(OC)c1OC | 12.4% | 15.5% | 22.5% | 60.3% | 17.3% | 30.6% | 21.5% | 28.7% | 46.9% |
| Cc1c(C(=O)NNC(=O)Nc2ccc(Cl)cc2)nnn1-c1ccc(Br)cc1 | 97% | 97.2% | 90.2% | 91.4% | 104% | 103% | 99.4% | 88.7% | 96.5% |
| COc1ccc(NC(=O)c2sc3nc(C(C)C)ccc3c2N)cc1 | 69.5% | 73.6% | 104% | 91.4% | 84.6% | 71.7% | 44.6% | 85.6% | 94% |
| Cc1c(C(=O)NNC(=O)c2ccc(Cl)cc2)nnn1-c1ccc(Br)cc1 | 98.3% | 96.4% | 90.6% | 97% | 112% | 99.9% | 97.7% | 90.5% | 95.7% |
| CC(=O)Oc1ccccc1C(=O)[Se]C(=NC1CCCCC1)NC1CCCCC1 | -73.5% (active) | -60.8% (active) | -63.3% (active) | -94.9% (active) | -87% (active) | -31% (active) | -89.3% (active) | -90.7% (active) | -89.1% (active) |
| CC1=C(C(=O)c2ccccc2)C(c2ccc(-n3cncn3)cc2)n2c(nc3ccccc32)N1 (configuration not stated) | 83.9% | 93.7% | 76.4% | 74.9% | 71.7% | 78.7% | 89.7% | 70.6% | 106% |
| N/C(=N\c1nc2ccccc2s1)NC(=O)NCCCCCCO | 57.7% | 76.2% | 20.6% | 51.6% | 69% | 47.3% | -3.23% (active) | 49.1% | 76.5% |
| N#Cc1cnn(C(=O)c2ccccc2Br)c1NC(=O)c1ccc(Br)cc1Cl | 101% | 104% | 106% | 97.2% | 93.3% | 103% | 98.6% | 101% | 103% |
| S=C(Nc1ccc(OCc2nc3ccccc3[nH]2)cc1)NC1CCCCC1 | 106% | 102% | 99.1% | 94% | 97% | 95.8% | 92.3% | 77.6% | 85.2% |
| O=C1NC(=O)/C(=C/c2ccccc2OCc2cc3ccccc3nc2Cl)S1 | 84% | 108% | 46.9% | 39.2% | 58% | 112% | 67.6% | 52% | 102% |
| O=C(COc1ccc(NC(=O)Nc2ccccc2)cc1)N=Nc1c(O)[nH]c2ccc([N+](=O)[O-])cc12 | 103% | 6.92% (active) | 7.51% (active) | 0.584% (active) | -72.8% (active) | 2.22% (active) | 28.4% | 16% | -43.9% (active) |
| COc1cc(-c2cc(-c3cccc(OCC(=O)O)c3)[nH]c(=O)c2C#N)cc(OC)c1OC | 100% | 112% | 116% | 92.3% | 113% | 97.6% | 99.7% | 95.5% | 102% |
| COc1ccc(C(=O)/C=C/c2ccc(OCc3ccccc3)c(OC)c2)cc1OC | 9.77% (active) | 15.1% | -15.9% (active) | 14.4% | 10.1% | 37% | 34.9% | 29% | 70.4% |
| C=C1CC[C@@H]2[C@]3(C)COC(c4cn[nH]c4-c4ccccc4)O[C@@H]3CC[C@@]2(C)[C@@H]1C/C=C1/C(=O)OCC1O (some centres not stated) | -81% (active) | -79% (active) | 105% | 45.3% | -18.6% (active) | 33.3% | -77.2% (active) | -12.7% (active) | -55.2% (active) |

— PubChem BioAssay (NCI)
